From PubChem BioAssay (NCI)
About 79,000 compounds went through this panel and 15% of them were active in at least one assay; those are over-represented in the sample as a whole. Calls of active or inactive are those of the source. No stated cut-off is given here; in the data, active means growth inhibition above about 70%; inactive means the rest.

Legend:
[1] = NCI Yeast Anticancer Drug Screen. Data for the rad52 strain (AID 147);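 further: 0% = growth of vehicle-treated control cultures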; settings: S. cerevisiae rad52 mutant growth inhibition, stronger effect = higher value
Procedure, shortened: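 Screen used a yeast mutant impaired in DNA repair. After compound exposure, growth was measured. Values reflect inhibition compared with vehicle-treated cells.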

[2] = NCI Yeast Anticancer Drug Screen. Data for the wt1 strain (AID 149);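 further: 0% = growth of vehicle-treated wt1 cultures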; settings: S. cerevisiae wt1 strain (SPY 50644) growth inhibition, stronger effect = higher value
Procedure, shortened: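 Readout: yeast growth inhibition, normalised to vehicle controls, in the wt1 strain exposed to test compounds.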

[3] = NCI Yeast Anticancer Drug Screen. Data for the rad50EPP+ strain (AID 151);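 further: 0% = growth of vehicle-treated control cultures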; settings: S. cerevisiae rad50 mutant strain, stronger effect = higher value
Procedure, shortened: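 Exposing the rad50EPP+ strain to each compound, growth was compared with vehicle-only cultures to give inhibition.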

[4] = NCI Yeast Anticancer Drug Screen. Data for the mgt1 strain (AID 153); settings: S. cerevisiae mgt1 mutant growth inhibition, stronger effect = higher value
Procedure, shortened: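 Genetically defined yeast (mgt1) treated with compound; inhibition of growth expressed against vehicle-treated controls.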

[5] = NCI Yeast Anticancer Drug Screen. Data for the rad50 strain (AID 155);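 further: 0% = growth of vehicle-only cultures of the same strain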; settings: S. cerevisiae rad50 strain growth inhibition, stronger effect = higher value
Procedure, shortened: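 Compounds were tested on a yeast strain with an engineered DNA damage repair alteration; the reported value is growth inhibition normalised to vehicle treatment.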

[6] = NCI Yeast Anticancer Drug Screen. Data for the mec2-1 strain (AID 157); settings: S. cerevisiae mec2-1 strain, stronger effect = higher value
Procedure, shortened: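 Readout is yeast growth inhibition, normalised to vehicle-treated controls, in the mec2-1 strain exposed to compound.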

[7] = NCI Yeast Anticancer Drug Screen. Data for the sgs1 mgt1 strain (AID 161);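 further: 0% = growth of cultures given vehicle only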; settings: S. cerevisiae sgs1 mgt1 strain, stronger effect = higher value
Procedure, shortened: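 Compounds are added to genetically altered yeast, and growth is compared with cultures given vehicle alone to give percent inhibition.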

[8] = NCI Yeast Anticancer Drug Screen. Data for the CLN2oe strain (AID 163);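 further: 0% = growth of vehicle-only control cultures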; settings: S. cerevisiae CLN2oe strain, stronger effect = higher value
Procedure, shortened: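 Values reflect how much compound exposure reduced yeast growth, referenced to vehicle-exposed cells. Assay organism is a strain with a defined genetic change affecting cell-cycle control.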

[9] = NCI Yeast Anticancer Drug Screen. Data for the cln2 rad14 strain (AID 165);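 further: 0% = growth equal to vehicle treated cultures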; settings: S. cerevisiae cln2 rad14 strain, stronger effect = higher value
Procedure, shortened: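 Relative to vehicle controls, growth inhibition of compound-treated cln2 rad14 yeast was recorded.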

[10] = NCI Yeast Anticancer Drug Screen. Data for the bub3 strain (AID 167); settings: S. cerevisiae bub3 mutant strain, stronger effect = higher value
Procedure, shortened: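 Growth of a checkpoint-deficient yeast mutant is measured after compound exposure. Values represent inhibition relative to vehicle.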

[11] = NCI Yeast Anticancer Drug Screen. Data for the mlh1 strain (AID 171);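 further: 0% = growth of vehicle-treated control cultures of the same strain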; settings: S. cerevisiae mlh1 strain growth inhibition, stronger effect = higher value
Procedure, shortened: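 Steps: expose the defined-mutant yeast strain to compound; expose a parallel culture to vehicle; measure growth; express compound effect as inhibition relative to the vehicle culture.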

[12] = NCI Yeast Anticancer Drug Screen. Data for the sgs1 strain (AID 173);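 further: 0% = growth of vehicle-only control cultures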; settings: S. cerevisiae sgs1 mutant, stronger effect = higher value
Procedure, shortened: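 Treat defined-mutant yeast with compound; measure growth; calculate inhibition relative to vehicle-treated cells.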

[13] = NCI Yeast Anticancer Drug Screen. Data for the mlh1 rad18 strain (AID 175); settings: S. cerevisiae mlh1 rad18 strain growth inhibition, stronger effect = higher value
Procedure, shortened: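 Test agents were incubated with a yeast strain of defined genotype (DNA damage repair defect). Inhibition of growth was derived by comparison with vehicle-exposed cultures.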

[14] = NCI Yeast Anticancer Drug Screen. Data for the rad18 strain (AID 177); settings: S. cerevisiae rad18 mutant growth inhibition, stronger effect = higher value
Procedure, shortened: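 A genetically defined yeast mutant impaired in DNA damage repair was treated with test compounds, then its growth was measured against cultures receiving vehicle alone.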

[15] = NCI Yeast Anticancer Drug Screen. Data for the rad14 strain (AID 159);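 further: 0% = growth of vehicle-treated control cultures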; settings: S. cerevisiae rad14 strain growth inhibition, stronger effect = higher value
Procedure, shortened: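 Compound-treated yeast with a defined DNA-repair lesion; growth inhibition normalised to vehicle-treated cultures.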

[16] = NCI Yeast Anticancer Drug Screen. Data for the wt2 strain (AID 169);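 further: 0% = growth of vehicle-treated yeast cultures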; settings: S. cerevisiae wt2 strain growth inhibition, stronger effect = higher value
Procedure, shortened: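 Values express reduction in yeast growth under compound treatment, referenced to vehicle-treated cells.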

[17] = at 5.0 µM (retest, dose inferred, filed as 0.5)
[18] = at 50.0 µM (retest, dose inferred, filed as 5.0)

Measured: growth inhibition

COc1cccc(/C=N/C(/N=C/c2cccc(OC)c2O)c2cccc(OC)c2O)c1O
active: [1]; at 100.0 µM 97% | [2]; at 100.0 µM 91% | [3]; at 33.0 µM 93% | [3]; at 100.0 µM 98% | [4]; at 100.0 µM 98% | [5]; at 33.0 µM 87% | [5]; [18] 79% | [5]; at 50.0 µM 89.5% | [5]; at 100.0 µM 97% | [6]; at 50.0 µM 87% | [6]; at 100.0 µM 96% | [7]; [18] 71% | [7]; at 50.0 µM 86.7% | [10]; at 100.0 µM 98% | [11]; at 100.0 µM 97% | [12]; at 100.0 µM 98% | [13]; at 50.0 µM 94.8% | [14]; at 100.0 µM 98%
inactive: [1]; at 1.2 µM 1% | [1]; at 3.7 µM 5% | [1]; at 11.0 µM 23% | [1]; at 33.0 µM 67% | [2]; at 1.2 µM -1% | [2]; at 3.7 µM 1% | [2]; at 11.0 µM 7% | [2]; at 33.0 µM 26% | [3]; at 1.2 µM 2% | [3]; at 3.7 µM 15% | [3]; at 11.0 µM 61% | [4]; at 1.2 µM -1% | [4]; at 3.7 µM -2% | [4]; at 11.0 µM 5% | [4]; at 33.0 µM 36% | [5]; at 1.2 µM 4% | [5]; at 3.7 µM -28% | [5]; [17] 19% | [5]; at 11.0 µM 52% | [6]; at 1.2 µM -1% | [6]; at 3.7 µM 2% | [6]; [17] -4% | [6]; at 11.0 µM 8% | [6]; at 33.0 µM 25% | [6]; [18] 27% | [7]; [17] 4% | [8]; at 1.2 µM -2% | [8]; at 3.7 µM 3% | [8]; at 11.0 µM 8% | [8]; at 33.0 µM 20% | [8]; at 100.0 µM 54% | [9]; [17] -1% | [9]; [18] 34% | [9]; at 50.0 µM 45% | [10]; at 1.2 µM -2% | [10]; at 3.7 µM -1% | [10]; [17] -5% | [10]; at 11.0 µM 1% | [10]; at 33.0 µM 39% | [10]; [18] 43% | [10]; at 50.0 µM 67% | [11]; at 1.2 µM 0% | [11]; at 3.7 µM 2% | [11]; at 11.0 µM 7% | [11]; at 33.0 µM 33% | [12]; at 1.2 µM -1% | [12]; at 3.7 µM 3% | [12]; at 11.0 µM 19% | [12]; at 33.0 µM 67% | [13]; [17] 4% | [13]; [18] 65% | [14]; at 1.2 µM -1% | [14]; at 3.7 µM 9% | [14]; at 11.0 µM 21% | [14]; at 33.0 µM 68%

CCCCc1nnc(NS(=O)(=O)c2ccc(C)cc2)s1
inactive: [1]; at 1.2 µM -14% | [1]; at 3.7 µM -20% | [1]; at 11.0 µM -3% | [1]; at 33.0 µM 37% | [2]; at 1.2 µM -35% | [2]; at 3.7 µM -32% | [2]; at 11.0 µM -18% | [2]; at 33.0 µM 19% | [3]; at 1.2 µM -29% | [3]; at 3.7 µM -34% | [3]; at 11.0 µM -30% | [3]; at 33.0 µM -21% | [3]; at 100.0 µM -35% | [4]; at 1.2 µM -25% | [4]; at 3.7 µM -28% | [4]; at 11.0 µM -12% | [4]; at 33.0 µM 25% | [5]; at 1.2 µM -15% | [5]; at 3.7 µM -13% | [5]; [17] 48% | [5]; at 11.0 µM 0% | [5]; at 33.0 µM 45% | [15]; at 1.2 µM -51% | [15]; at 3.7 µM -45% | [15]; at 11.0 µM -34% | [15]; at 33.0 µM 6% | [7]; [17] -24% | [7]; [18] 31% | [8]; at 1.2 µM 0% | [8]; at 3.7 µM 2% | [8]; at 11.0 µM 15% | [8]; at 33.0 µM 20% | [9]; [17] 35% | [9]; [18] 56% | [9]; at 50.0 µM 49.5% | [10]; at 1.2 µM -4% | [10]; at 3.7 µM 9% | [10]; [17] 27% | [10]; at 11.0 µM 15% | [10]; at 33.0 µM 47% | [10]; [18] 61% | [10]; at 50.0 µM 68.2% | [16]; at 1.2 µM -28% | [16]; at 3.7 µM -22% | [16]; at 11.0 µM -10% | [16]; at 33.0 µM 20% | [11]; at 1.2 µM -32% | [11]; at 3.7 µM -43% | [11]; at 11.0 µM -24% | [11]; at 33.0 µM 23% | [12]; at 1.2 µM -13% | [12]; at 3.7 µM -22% | [12]; at 11.0 µM -6% | [12]; at 33.0 µM 31% | [13]; at 50.0 µM 59.1% | [14]; at 1.2 µM -12% | [14]; at 3.7 µM 4% | [14]; at 11.0 µM 15% | [14]; at 33.0 µM 36%
active: [1]; at 100.0 µM 83% | [2]; at 100.0 µM 84% | [4]; at 100.0 µM 85% | [5]; [18] 94% | [5]; at 50.0 µM 72% | [5]; at 100.0 µM 86% | [15]; at 100.0 µM 82% | [7]; at 50.0 µM 72% | [8]; at 100.0 µM 87% | [10]; at 100.0 µM 85% | [16]; at 100.0 µM 80% | [11]; at 100.0 µM 74% | [12]; at 100.0 µM 80% | [13]; [17] 77% | [13]; [18] 99% | [14]; at 100.0 µM 86%

CCCC/C=C/C(C)(C(=O)OCC)C(=O)OCC
inactive: [1]; at 1.2 µM -5% | [1]; at 3.7 µM -5% | [1]; at 11.0 µM -1% | [1]; at 33.0 µM 4% | [1]; at 100.0 µM 22% | [2]; at 1.2 µM -5% | [2]; at 3.7 µM -5% | [2]; at 11.0 µM -5% | [2]; at 33.0 µM -7% | [2]; at 100.0 µM 3% | [3]; at 1.2 µM -3% | [3]; at 3.7 µM 0% | [3]; at 11.0 µM 4% | [3]; at 33.0 µM 9% | [3]; at 100.0 µM 16% | [4]; at 1.2 µM -4% | [4]; at 3.7 µM -4% | [4]; at 11.0 µM -4% | [4]; at 33.0 µM -2% | [4]; at 100.0 µM 16% | [5]; at 1.2 µM -6% | [5]; at 3.7 µM -5% | [5]; [17] 10% | [5]; at 11.0 µM -1% | [5]; at 33.0 µM 0% | [5]; [18] 8% | [5]; at 50.0 µM -6.4% | [5]; at 100.0 µM 19% | [15]; at 1.2 µM -5% | [15]; at 3.7 µM -5% | [15]; at 11.0 µM -1% | [15]; at 33.0 µM 3% | [15]; at 100.0 µM 15% | [7]; [17] 0% | [7]; [18] 51% | [7]; at 50.0 µM 37.6% | [8]; at 1.2 µM -3% | [8]; at 3.7 µM -7% | [8]; at 11.0 µM -8% | [8]; at 33.0 µM -1% | [8]; at 100.0 µM 12% | [9]; [17] -6% | [9]; [18] 32% | [9]; at 50.0 µM 58.5% | [10]; at 1.2 µM -6% | [10]; at 3.7 µM -5% | [10]; [17] -2% | [10]; at 11.0 µM -6% | [10]; at 33.0 µM -1% | [10]; [18] 12% | [10]; at 50.0 µM 67.8% | [10]; at 100.0 µM 19% | [16]; at 1.2 µM -4% | [16]; at 3.7 µM -4% | [16]; at 11.0 µM -6% | [16]; at 33.0 µM -4% | [16]; at 100.0 µM 14% | [11]; at 1.2 µM -4% | [11]; at 3.7 µM -3% | [11]; at 11.0 µM -1%
